# Measurements as given in ChEMBL document CHEMBL1961873, “Compounds: GSK PKIS; Assays: Nanosyn kinase panel” (2012).
# Molecular target: Mast/stem cell growth factor receptor Kit (Homo sapiens) (UniProt P10721)
# Details: at 1 µM
# Mast/stem cell growth factor receptor Kit (Homo sapiens), sequence (P10721 whole entry): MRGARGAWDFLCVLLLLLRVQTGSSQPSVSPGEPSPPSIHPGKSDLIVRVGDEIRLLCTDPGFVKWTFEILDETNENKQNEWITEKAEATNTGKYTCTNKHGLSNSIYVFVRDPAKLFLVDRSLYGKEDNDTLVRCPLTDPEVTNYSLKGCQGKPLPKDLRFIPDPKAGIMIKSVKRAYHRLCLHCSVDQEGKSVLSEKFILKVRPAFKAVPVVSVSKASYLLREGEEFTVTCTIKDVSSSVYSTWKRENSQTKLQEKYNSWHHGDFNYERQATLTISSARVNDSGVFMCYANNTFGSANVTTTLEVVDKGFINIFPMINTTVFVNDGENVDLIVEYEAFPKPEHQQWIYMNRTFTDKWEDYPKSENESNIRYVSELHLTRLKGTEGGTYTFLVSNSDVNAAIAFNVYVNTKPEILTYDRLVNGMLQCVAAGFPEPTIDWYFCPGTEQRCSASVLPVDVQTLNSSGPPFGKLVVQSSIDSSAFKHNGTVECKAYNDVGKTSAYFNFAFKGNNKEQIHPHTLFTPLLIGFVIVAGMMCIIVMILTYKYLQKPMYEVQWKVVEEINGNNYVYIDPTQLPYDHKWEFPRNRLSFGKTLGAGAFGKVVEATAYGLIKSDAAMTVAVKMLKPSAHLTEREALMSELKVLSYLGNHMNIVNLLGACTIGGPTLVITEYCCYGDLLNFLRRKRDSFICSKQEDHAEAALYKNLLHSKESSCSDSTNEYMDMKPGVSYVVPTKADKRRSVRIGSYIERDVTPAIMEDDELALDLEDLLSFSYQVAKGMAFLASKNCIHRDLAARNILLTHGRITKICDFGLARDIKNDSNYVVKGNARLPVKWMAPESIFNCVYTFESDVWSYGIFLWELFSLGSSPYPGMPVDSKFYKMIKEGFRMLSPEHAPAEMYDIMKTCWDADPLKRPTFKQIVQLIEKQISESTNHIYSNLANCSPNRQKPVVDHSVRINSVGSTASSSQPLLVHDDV
row,SMILES,inhibition
1,COc1ccc(-c2cc(-c3c[nH]nc3-c3ccccn3)ccn2)cc1,9.66%
2,CCCN(CCS(C)(=O)=O)Cc1ccc(-c2ccc3ncnc(Nc4ccc(OCc5cccc(F)c5)c(Cl)c4)c3c2)o1,4.79%
3,FC(F)(F)c1cccc(-c2nn3ncccc3c2-c2ccnc(Nc3ccc4c(c3)OCCO4)n2)c1,24.6%
4,CCNC(=O)O[C@H]1CN[C@H](C#Cc2cc3ncnc(Nc4ccc(OCc5cccc(F)c5)c(Cl)c4)c3s2)C1,2.58%
5,COC(=O)Nc1nc2ccc(S(=O)(=O)c3ccc(NC(=O)Nc4cc(C(F)(F)F)ccc4F)cc3)cc2[nH]1,-0.26%
6,CC(=O)Nc1cccc(C#Cc2cncnc2Nc2ccc(OCc3cccc(F)c3)c(Cl)c2)c1,2.18%
7,CCOc1ccc2c(-c3ccnc(Nc4cccc(C(F)(F)F)c4)n3)cnn2n1,17.8%
8,CC(=O)NCc1cccc(C#Cc2cncnc2Nc2ccc(OCc3cccc(F)c3)c(Cl)c2)c1,0.4%
9,Cc1cccc2c1NC(=O)/C2=N\Nc1ccc(S(N)(=O)=O)cc1,34.3%
10,COc1ccc(-c2nn3ncccc3c2-c2ccnc(Nc3ccc4c(c3)OCCO4)n2)cc1,85.2%
11,Fc1ccc(-c2cc(-c3c[nH]nc3-c3ccccn3)ccn2)cc1,6.81%
12,CCN(CC)S(=O)(=O)c1ccc(OC)c(Nc2ncc(-c3ccccc3)o2)c1,87.8%
13,COc1cccc(-c2c[nH]c3c(N/N=C/c4ccncc4)ncnc23)c1,88%
14,c1ccc(-c2nc3n(c2-c2ccc4c(c2)OCO4)CCC3)nc1,1.73%
15,COc1cccc(-n2ncc3c(N/N=C/c4ccc(F)cc4)ncnc32)c1,17.1%
16,Nc1ncc(-c2cccc(S(N)(=O)=O)c2)c2scc(-c3ccc(F)c(Cl)c3)c12,98.1%
17,Cc1ccc2c(-c3ccnc(Nc4ccccc4)n3)c(-c3ccc(F)cc3)nn2n1,75.7%

row,SMILES,inhibition
1,CS(=O)(=O)CCNCc1ccc(-c2ccc3ncnc(Nc4ccc(OCc5ccccc5)c(C(F)(F)F)c4)c3c2)o1,4.84%
2,NC(=O)c1sc(-n2cnc3ccc(C(F)(F)F)cc32)cc1OCc1ccccc1Br,5.18%
3,CCn1c(-c2nonc2N)nc2ccccc21,4.28%
4,NS(=O)(=O)c1ccc(Nc2ncc(-c3ccccc3)o2)cc1,88.6%
5,COc1ccc2[nH]c3c4[nH]c5ccc(OC)cc5c4c4c(c3c2c1)C(=O)NC4=O,79.9%
6,Nc1nc(-c2ccc(F)cc2)c(-c2ccc3ncccc3n2)s1,9.66%
7,COc1ccc(CNC(=O)c2ccc(-c3cc(-c4nnc(C)o4)ccc3C)cc2)cc1,6.51%
8,O=C(O[C@H]1CN[C@H](C#Cc2cc3ncnc(Nc4ccc(Cc5ccccc5)cc4)c3s2)C1)N1CCOCC1,3.44%
9,N#Cc1c(NC(=O)CN2CCOCC2)sc2c1CCCC2,7.99%
10,Cc1cccc(Nc2ncc(-c3ccccc3)o2)c1,89%
11,O=C(Nc1n[nH]c2cc(-c3ccc(F)cc3)ccc12)C1CC1,5.1%
12,COC(=O)c1sc(-n2cnc3cc(OC)c(OC)cc32)cc1OCc1ccccc1C(F)(F)F,11.8%
13,Cc1ccc(O)cc1Nc1ccnc2cc(-c3ccccn3)ccc12,43.1%
14,CCc1nn2ncccc2c1-c1ccnc(NC2CC2)n1,7.72%
15,CCn1cc(-c2ccnc3[nH]ccc23)c(-c2cccc(NC(=O)Nc3ccc(OCc4ccccc4)cc3)c2)n1,-0.41%
16,COc1cc2c(cc1Nc1nc(Nc3ccsc3C(N)=O)c3cc[nH]c3n1)N(C(=O)CN(C)C)CCC2(C)C,67.6%

# Tested on: Mast/stem cell growth factor receptor Kit (Homo sapiens), P10721 [D816V]
# Details: at 0.1 µM
# Mast/stem cell growth factor receptor Kit (Homo sapiens), P10721 [D816V], sequence (P10721 whole entry D816V): as the sequence (P10721 whole entry) above, with D816V counted along it
row,SMILES,inhibition
1,COc1ccc(-c2cc(-c3c[nH]nc3-c3ccccn3)ccn2)cc1,4.3%
2,CCCN(CCS(C)(=O)=O)Cc1ccc(-c2ccc3ncnc(Nc4ccc(OCc5cccc(F)c5)c(Cl)c4)c3c2)o1,1.86%
3,FC(F)(F)c1cccc(-c2nn3ncccc3c2-c2ccnc(Nc3ccc4c(c3)OCCO4)n2)c1,1.11%
4,CCNC(=O)O[C@H]1CN[C@H](C#Cc2cc3ncnc(Nc4ccc(OCc5cccc(F)c5)c(Cl)c4)c3s2)C1,2.43%
5,COC(=O)Nc1nc2ccc(S(=O)(=O)c3ccc(NC(=O)Nc4cc(C(F)(F)F)ccc4F)cc3)cc2[nH]1,3.87%
6,CC(=O)Nc1cccc(C#Cc2cncnc2Nc2ccc(OCc3cccc(F)c3)c(Cl)c2)c1,1.33%
7,CCOc1ccc2c(-c3ccnc(Nc4cccc(C(F)(F)F)c4)n3)cnn2n1,0.23%
8,CC(=O)NCc1cccc(C#Cc2cncnc2Nc2ccc(OCc3cccc(F)c3)c(Cl)c2)c1,-2.07%
9,Cc1cccc2c1NC(=O)/C2=N\Nc1ccc(S(N)(=O)=O)cc1,1.59%
10,COc1ccc(-c2nn3ncccc3c2-c2ccnc(Nc3ccc4c(c3)OCCO4)n2)cc1,-1.73%
11,Fc1ccc(-c2cc(-c3c[nH]nc3-c3ccccn3)ccn2)cc1,1.94%
12,CCN(CC)S(=O)(=O)c1ccc(OC)c(Nc2ncc(-c3ccccc3)o2)c1,3.78%
13,COc1cccc(-c2c[nH]c3c(N/N=C/c4ccncc4)ncnc23)c1,8.75%
14,c1ccc(-c2nc3n(c2-c2ccc4c(c2)OCO4)CCC3)nc1,2.63%
15,COc1cccc(-n2ncc3c(N/N=C/c4ccc(F)cc4)ncnc32)c1,7.16%
16,Nc1ncc(-c2cccc(S(N)(=O)=O)c2)c2scc(-c3ccc(F)c(Cl)c3)c12,-0.67%
17,Cc1ccc2c(-c3ccnc(Nc4ccccc4)n3)c(-c3ccc(F)cc3)nn2n1,1.56%

row,SMILES,inhibition
1,CS(=O)(=O)CCNCc1ccc(-c2ccc3ncnc(Nc4ccc(OCc5ccccc5)c(C(F)(F)F)c4)c3c2)o1,2.36%
2,NC(=O)c1sc(-n2cnc3ccc(C(F)(F)F)cc32)cc1OCc1ccccc1Br,5.27%
3,CCn1c(-c2nonc2N)nc2ccccc21,1.78%
4,NS(=O)(=O)c1ccc(Nc2ncc(-c3ccccc3)o2)cc1,0.49%
5,COc1ccc2[nH]c3c4[nH]c5ccc(OC)cc5c4c4c(c3c2c1)C(=O)NC4=O,31.6%
6,Nc1nc(-c2ccc(F)cc2)c(-c2ccc3ncccc3n2)s1,1.91%
7,COc1ccc(CNC(=O)c2ccc(-c3cc(-c4nnc(C)o4)ccc3C)cc2)cc1,-5.34%
8,O=C(O[C@H]1CN[C@H](C#Cc2cc3ncnc(Nc4ccc(Cc5ccccc5)cc4)c3s2)C1)N1CCOCC1,8.25%
9,N#Cc1c(NC(=O)CN2CCOCC2)sc2c1CCCC2,3.63%
10,Cc1cccc(Nc2ncc(-c3ccccc3)o2)c1,1.52%
11,O=C(Nc1n[nH]c2cc(-c3ccc(F)cc3)ccc12)C1CC1,3.06%
12,COC(=O)c1sc(-n2cnc3cc(OC)c(OC)cc32)cc1OCc1ccccc1C(F)(F)F,2.28%
13,Cc1ccc(O)cc1Nc1ccnc2cc(-c3ccccn3)ccc12,23.5%
14,CCc1nn2ncccc2c1-c1ccnc(NC2CC2)n1,0.04%
15,CCn1cc(-c2ccnc3[nH]ccc23)c(-c2cccc(NC(=O)Nc3ccc(OCc4ccccc4)cc3)c2)n1,1.35%
16,COc1cc2c(cc1Nc1nc(Nc3ccsc3C(N)=O)c3cc[nH]c3n1)N(C(=O)CN(C)C)CCC2(C)C,3.34%
